Assay results as given in PubChem BioAssay (NCATS).
Results filed as inconclusive are left out. Calls of active or inactive are those of the source. Calls follow the shape of the dose curve; as a rule, active = well fitted curve in the direction sought with a large enough effect in the repeat runs; inconclusive = weak or mixed curves; inactive = no such curve, though single readings can be large; an effect the other way counts as inactive or inconclusive.

Experiments:
[1] = target: Cytochrome P450 2D6 (Homo sapiens) (UniProt P10635); assay: Cytochrome P450 family 2 subfamily D member 6 (CYP2D6) small molecule antagonists: luciferase biochemical (cell-free) qHTS assay (AID 1645840)
Sequence of Cytochrome P450 2D6 (Homo sapiens) (P10635 whole entry, looked up): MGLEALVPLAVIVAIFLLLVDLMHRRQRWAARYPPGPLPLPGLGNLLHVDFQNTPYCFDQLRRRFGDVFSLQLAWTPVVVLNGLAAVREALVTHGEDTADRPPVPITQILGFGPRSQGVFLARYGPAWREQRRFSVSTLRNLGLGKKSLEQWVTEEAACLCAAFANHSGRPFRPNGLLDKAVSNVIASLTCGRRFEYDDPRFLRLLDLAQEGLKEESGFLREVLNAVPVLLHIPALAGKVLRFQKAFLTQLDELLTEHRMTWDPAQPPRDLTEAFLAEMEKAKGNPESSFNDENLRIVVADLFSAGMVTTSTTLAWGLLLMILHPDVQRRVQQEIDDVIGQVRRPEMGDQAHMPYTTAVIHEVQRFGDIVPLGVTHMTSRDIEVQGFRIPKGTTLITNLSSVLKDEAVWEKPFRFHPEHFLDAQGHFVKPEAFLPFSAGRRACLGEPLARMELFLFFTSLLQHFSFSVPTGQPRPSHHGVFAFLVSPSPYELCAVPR
Summary of the method: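 P450-Glo luminescent screen: recombinant CYP2D6 enzyme–proluciferin substrate mix preincubated with compound 10 min at room temperature, then NADPH regeneration added for 1 h at room temperature. Detection reagent added for 20 min; luciferin light read as relative luminescence units.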

[2] = target: Cytochrome P450 2C9 (Homo sapiens) (UniProt P11712); assay: Cytochrome P450 family 2 subfamily C member 9 (CYP2C9) small molecule antagonists: luciferase biochemical (cell-free) qHTS assay (AID 1645842)
Sequence of Cytochrome P450 2C9 (Homo sapiens) (P11712 whole entry, looked up): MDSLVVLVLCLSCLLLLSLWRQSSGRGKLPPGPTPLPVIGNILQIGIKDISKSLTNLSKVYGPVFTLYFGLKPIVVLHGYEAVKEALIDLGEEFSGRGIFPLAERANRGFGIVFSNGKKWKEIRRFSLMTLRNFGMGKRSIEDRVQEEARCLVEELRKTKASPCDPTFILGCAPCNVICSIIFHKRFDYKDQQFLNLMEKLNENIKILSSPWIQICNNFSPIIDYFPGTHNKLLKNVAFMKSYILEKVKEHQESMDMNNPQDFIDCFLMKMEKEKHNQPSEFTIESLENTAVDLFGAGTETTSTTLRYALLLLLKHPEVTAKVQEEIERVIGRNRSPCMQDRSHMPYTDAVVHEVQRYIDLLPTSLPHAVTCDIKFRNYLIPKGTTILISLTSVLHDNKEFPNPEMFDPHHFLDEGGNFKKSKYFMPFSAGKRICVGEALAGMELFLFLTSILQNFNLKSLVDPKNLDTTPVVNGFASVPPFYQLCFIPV
Summary of the method: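 Luminescence, after 20 min with luciferin detection reagent, reflected CYP2C9 turnover during a 1 h NADPH-driven reaction at 37C. Enzyme-substrate mix contained 0.4% bovine serum albumin and was preincubated with compound 10 min at room temperature.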
Also: nearly all actives have a fitted effect of over 55% in size.
Potency is read from the fitted curve at half-maximal effect.

| Structure (SMILES) | Potency [1] | Potency [2] |
| --- | --- | --- |
| CN(C)S(=O)(=O)c1ccc(S(=O)(=O)N(Cc2ccccc2Cl)C[C@@H]2CCCO2)cc1 | inactive | 9.52 µM (active) |
| Cc1ccc([S+](=O)([O-])NC2CCC(C)(C)CC2)cc1 | inactive | 2.13 µM (active) |
| CN1C(=O)c2ccccc2Sc2ccc(NC(=O)Cc3ccc(Cl)cc3)cc21 | 6.01 µM (active) | 12 µM (active) |
| CCCCn1cnc2cc(NCc3ccccc3Cl)ccc21 | 0.12 µM (active) | 2.13 µM (active) |
| COc1ccc2c(CNCCc3ccccc3OC)c(C(=O)O)n(Cc3ccc(F)cc3Cl)c2c1 | 12 µM (active) | 12 µM (active) |
| CCNC(=O)N1CCN(C(=O)c2cnc3cc(OC)ccc3c2N2CCC(C)(C#N)CC2)CC1 | inactive | 2.39 µM (active) |
| CCc1ccc(-n2c(SCc3ccccc3C)nc3[nH]ncc3c2=O)cc1 | 9.52 µM (active) | 19 µM (active) |
| COc1ccccc1CNC(=O)CCC1N=C2c3ccccc3N=C(SCC(=O)NCCc3ccc(OC)c(OC)c3)N2C1=O (stereo not given) | inactive | 0.301 µM (active) |
| CCOC(=O)N1CCc2c(sc3c2c(=O)n(CCc2ccccc2)c(=O)n3CC(=O)Nc2cccc(C)c2)C1 | 1.07 µM (active) | 1.69 µM (active) |
| CCOc1ccc(CCNC(=O)C2CCCN(c3nnc(C)c4c(C)n(-c5ccccc5)nc34)C2)cc1 (stereo not given) | 4.77 µM (active) | 3.01 µM (active) |
| CC(=O)c1ccc(N2CCN(c3ncnc4c3cnn4C)CC2)cc1 | inactive | inactive |
| Cc1cccc(NC(c2cccc(Cl)c2)c2ccc3cccnc3c2O)n1 (stereo not given) | inactive | 28.2 µM (active) |
| CCc1ccc(C2=CC(c3cccc(OC)c3OC)n3c(nc4ccccc43)N2)cc1 (stereo not given) | 16.9 µM (active) | 3.79 µM (active) |
| COc1ccc(CC(=O)Nc2c(C(=O)N3CCN(c4ccccc4F)CC3)oc3ccccc23)cc1OC | inactive | inactive |
| Cc1ccc(CSC2=Nc3ccccc3C3=NC(CC(=O)NCc4cccs4)C(=O)N23)cc1 (stereo not given) | 6.74 µM (active) | 0.379 µM (active) |
| Cc1oc(-c2cccc(Cl)c2)nc1Cn1c(SCc2ccccc2F)nc2ccncc21 | 4.77 µM (active) | 7.56 µM (active) |
| CC[C@H](CO)Nc1cc(NCc2ccc(-c3ccccn3)cc2)c2ncn(C(C)C)c2n1 | 16.9 µM (active) | 1.34 µM (active) |
| OC[C@@H](O)C(O)[C@@H](O)CO (stereo not given in full) | inactive | inactive |
| CCCNC(=O)C1CCC(Cn2c(=O)c3sccc3n(CC(=O)NCc3ccccc3)c2=O)CC1 (stereo not given) | inactive | 6.01 µM (active) |
| Cc1ccc(NC(=O)Cn2cc(C(=O)c3ccco3)c3ccccc32)c(C)c1 | 6.74 µM (active) | 0.849 µM (active) |
| COc1ccc(NC(=O)Cn2ccn(-c3ccc(C)c(C)c3)c(=O)c2=O)cc1Cl | inactive | inactive |
| Cc1cccn2c(=O)c3cc(C#N)c(=O)n(-c4nnc(SCc5ccc(Cl)cc5)s4)c3nc12 | inactive | 6.01 µM (active) |
| CC(C)(C)c1ccc(S(=O)(=O)c2cnc(SCC(=O)Nc3ccc(F)c(Cl)c3)[nH]c2=O)cc1 | 16.9 µM (active) | 0.536 µM (active) |
| Cc1cc(O)c(Cl)c(C)c1Cl | inactive | inactive |
| Cc1ccc([S+](=O)([O-])NC2(c3ccccc3)CCCCC2)cc1 | inactive | 2.68 µM (active) |
| Cc1ccc(C)c(NC(=O)C2CCN(S(=O)(=O)c3c(C)noc3/C=C/c3cccs3)CC2)c1 | 2.39 µM (active) | 0.849 µM (active) |
| Cc1ccccc1CNC(=O)CCCn1c(=O)c2cccn2c2ccccc21 | 6.74 µM (active) | 9.52 µM (active) |
| Cc1ccc(S(=O)(=O)N[C@@H]2CCCC[C@H]2O)cc1 | inactive | inactive |

| Structure (SMILES) | Potency [1] | Potency [2] |
| --- | --- | --- |
| C[C@H](O[C@H]1OCCN(Cc2n[nH]c(=O)[nH]2)[C@H]1c1ccc(F)cc1)c1cc(C(F)(F)F)cc(C(F)(F)F)c1 | 10.7 µM (active) | 9.52 µM (active) |
| CC1=C(C(=O)Nc2ccc(CN)cc2)C(c2ccccc2Cl)N=C(Nc2nc3ccccc3o2)N1 (stereo not given) | 15.1 µM (active) | 10.7 µM (active) |
| CCn1cc(/C=C(\NC(=O)c2ccc(C)cc2)C(=O)NCCCn2ccnc2)c2ccccc21 | 0.169 µM (active) | 1.34 µM (active) |
| CCOc1ccccc1NC(=O)CSc1nc2ccccc2c2nc(CCn3cncc3C)nn12 | 10.7 µM (active) | 0.952 µM (active) |
| CCc1ccc(-n2c(SCc3ccccc3F)nc3[nH]ncc3c2=O)cc1 | 12 µM (active) | 4.77 µM (active) |
| Cc1ccc(-n2c(SCc3cccc(F)c3)nc3[nH]ncc3c2=O)cc1C | 8.49 µM (active) | 1.51 µM (active) |
| COCCn1c(SCC(=O)Nc2ccc(F)c(Cl)c2)nc2c(oc3ccccc32)c1=O | 2.39 µM (active) | 0.952 µM (active) |
| O=C(Cn1c(=O)n(-c2ccc(Cl)cc2)c(=O)c2oc3ccccc3c21)Nc1ccccc1 | 0.849 µM (active) | 4.77 µM (active) |
| COc1ccc(-n2nc3c(N4CCCC(C(=O)NCc5ccc(C)cc5)C4)nnc(C)c3c2C)cc1 (stereo not given) | 3.79 µM (active) | inactive |
| Cc1ccc(CNC(=O)C(C)n2nc(C)c3sc4ccccc4c3c2=O)cc1 (stereo not given) | 13.5 µM (active) | 2.39 µM (active) |
| CNC(=O)c1ccc(CSc2nc3ccncc3n2Cc2ccc(C)cc2)cc1 | 13.5 µM (active) | 7.56 µM (active) |
| COC(=O)C1=C(c2ccccc2)c2ccccc2S(=O)(=O)N1CC(=O)Nc1ccccc1Cl | 3.79 µM (active) | 4.77 µM (active) |
| COc1ccc(CNC(=O)C(=O)Nc2c3c(nn2-c2ccccc2)CSC3)cc1 | inactive | 3.38 µM (active) |
| Clc1cccc(-n2ncc3c(NCCCn4ccnc4)ncnc32)c1 | 2.13 µM (active) | 0.379 µM (active) |
| O=C(CC1N=C2c3ccccc3N=C(SCc3ccc(F)cc3)N2C1=O)NC1CCCCC1 (stereo not given) | 3.01 µM (active) | 2.68 µM (active) |
| CCOc1ccccc1NC(=O)Nc1nnc(N2CCCC(C)C2)s1 (stereo not given) | inactive | 10.7 µM (active) |
| COc1ccc(NC(=O)CSc2oc(-c3cccs3)nc2S(=O)(=O)c2ccc(Br)cc2)c(OC)c1 | inactive | 0.477 µM (active) |
| CCC(Sc1nc2ccccc2c2nc(CCn3cncc3C)nn12)C(=O)Nc1cccc(OC)c1 (stereo not given) | 12 µM (active) | 1.9 µM (active) |
| CCOC(=O)c1ccc(N2C(=O)c3n[nH]c(-c4ccco4)c3C2c2ccc(C)cc2)cc1 (stereo not given) | inactive | 2.39 µM (active) |
| COc1ccc(Br)c2c1-c1nc(NC(=O)c3ccccc3SC)sc1C2 | inactive | inactive |
| CC1(C#N)CCN(c2c(C(=O)N3CCN(C(=O)C4CC4)CC3)cnc3ccc(Cl)cc23)CC1 | inactive | 16.9 µM (active) |
| NCC1OC(OC2C(N)CC(N)C(OC3OC(CO)C(O)C(N)C3O)C2O)C(N)CC1O (stereo not given) | inactive | inactive |
| COc1ccc(Cn2c(CCC(=O)Nc3cccc(OC)c3)nc3cccnc32)cc1 | 2.68 µM (active) | 4.77 µM (active) |
| Cc1cncn1CCc1nc2c3ccccc3nc(SCC(=O)Nc3cccc(Cl)c3)n2n1 | 0.674 µM (active) | 0.425 µM (active) |
| Cc1ccc(C)c(Nc2nc3nonc3nc2Nc2cccc(C)c2C)c1 | 10.7 µM (active) | inactive |
| CC(NC(=O)C(=O)Nc1c2c(nn1-c1ccccc1)CSC2)c1ccccc1 (stereo not given) | inactive | 3.38 µM (active) |
| CC1(C#N)CCN(c2c(C(=O)N3CCC(S(C)(=O)=O)CC3)cnc3cc(F)c(F)cc23)CC1 | inactive | inactive |
